Source: PubChem BioAssay
Most compounds without a hit are left out; they make up all but 8.1% or so of the library.
KB-V1 cytotox = KB-V1 MDR subline cytotoxicity; KB-V1 MDR cells viability, CellTiter-Glo, 72 h; Potency, µM (top dose mostly 46.1 µM), usual class: cytotoxic; actives 3.4% (n = 400,000); note: % is set by controls: 0 for no effect and ±100 for the full control effect; nearly all actives have a fitted effect of over 60% in size
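Cells of the MDR subline KB-V1 are plated, dosed with compound at multiple concentrations, and incubated 72 h at 37 degrees C; CellTiter-Glo is then added and luminescence read after 10 min.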
SW480 rereplic = DNA re-replication induction in SW480 cells. AID 624297. Potency, µM (top dose mostly 46.1 µM), inactives show at the top dose re-replication activation, actives largely listed as activators. actives 1.8% (n = 340,000). SW480 DNA re-replication, Hoechst DNA content imaging, 48 h; note: % of control where 0% means no effect; nearly all actives have a fitted effect of over 55% in size
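Hoechst fluorescence of nuclei (405 nm excitation, 500-530 nm emission) measured by plate-scanning imager after 48 hr compound exposure at 37 C; re-replication scored as increased number of nuclei with elevated intensity.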
ELG1 DNA repair = blocks ELG1-dependent DNA repair in HEK293T cells. AID 504467. Potency, µM (highest dose often 46.1 µM), without a hit: top-dose activity change, negative = inhibition, most hits filed as inhibitors. HEK293T ELG1-luciferase reporter, luminescence, 16 h; DNA damage induced by 5-fluorouridine. actives 2.3% (n = 330,000); note: % is set by controls: 0 for no effect and ±100 for the full control effect; nearly all actives have a fitted effect of over 55% in size
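Cells (2,000 per well) received 5-fluorouridine plus test compound or DMSO and were incubated 16 hr at 37 °C, 5% CO2. Luciferase activity was read by luminescence 30 min after ONE-Glo addition; signal suppression marked inhibition of damage-induced ELG1 function.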
KB-3-1 tox = KB-3-1 parental cell cytotoxicity; AID 1347075; KB-3-1 viability, CellTiter-Glo ATP luminescence, 72 h; Potency, µM (series often up to 46.1 µM), most hits filed as cytotoxic; actives 1.4% (n = 400,000); note: % is set by controls: 0 for no effect and ±100 for the full control effect; nearly all actives have a fitted effect of over 60% in size
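KB-3-1 parental drug-naive adenocarcinoma cells in DMEM/10% FBS, incubated 72 h at 37 C with pin-transferred compounds across a concentration series. Viability by CellTiter-Glo luminescence; concentration-response curves fitted after normalization.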
MCF10A rereplic = induces DNA re-replication in MCF 10a normal breast cells; MCF 10A DNA re-replication, Hoechst nuclear intensity, 48 h; Potency, µM (series often up to 46.1 µM), inactives show at the highest dose activity, positive = re-replication, hits mostly activators; actives 2.9% (n = 350,000); AID 624296; note: % of control where 0% means no effect; nearly all actives have a fitted effect of over 50% in size
The depositor's hits bear a star; i = inactive; ? = inconclusive; nt = not tested or not shown; [ ] = remark or other dose. Calls come from the whole dose curve; as a rule, active = well fitted curve in the direction sought with a large enough effect; inconclusive = small, poorly fitted or top-dose-only effect, or another doubt; inactive = no such curve, though single readings can be large; an effect the other way counts as inactive or inconclusive. Potency is the fitted concentration of half-maximal effect.

SMILES	KB-V1 cytotox	SW480 rereplic	ELG1 DNA repair	KB-3-1 tox	MCF10A rereplic
CC(=O)N1CCN(c2ccc(NC(=O)c3ccc(C)cc3)cc2)CC1	18µM*	-5%	1%	i	3%
COc1ccccc1NC(=O)c1ccccc1Oc1ccccc1	i	-8%	18%	i	16%
c1ccc(CN2CCN(c3nc(-c4ccccn4)nc4ccccc34)CC2)cc1	i	-16%	8.2µM*	i	-1%
CC(=O)Nc1cc(C(=O)N2CCc3ccccc3C2)ccc1Sc1ccc(Cl)cc1	i	8%	-10%	i	23µM*
O=C(/C=C/c1ccccc1O)c1ccco1	?	?	14%	?	15µM*
Cn1c(CNc2ccc(Br)cc2)nc2ccccc21	15µM*	4%	?	?	22%
Cn1c(Cc2ccccc2)nnc1SCC(=O)NCCc1ccccc1	i	-6%	0%	i	0.58µM*
COC(=O)c1c(C)[nH]c(C(=O)OCC(=O)c2c(N)n(CC(C)C)c(=O)n(C)c2=O)c1C	i	16%	16µM*	?	?
CCc1cc(=S)n2c([nH]c3ccccc32)c1C#N	5.8µM*	?	?	?	?
Cc1ccnc(Nc2nc(-c3ccccc3)cs2)c1	i	11%	?	?	13%
O=C(NC(Nc1nc2ccc([N+](=O)[O-])cc2s1)(C(F)(F)F)C(F)(F)F)c1ccccc1Cl	i	?	?	?	21µM*
C=CCN(c1ccccc1OC)S(=O)(=O)c1cccc(C(=O)OCC(=O)N2CC(C)OC(C)C2)c1 (stereo not drawn)	4.1µM*	7%	-22%	i	11%
O=C(CN1C(=O)C2CC=CCC2C1=O)Nc1ccc(F)c(Cl)c1 (stereo not drawn)	i	nt	nt	i	nt
NC(=O)NCc1ccc(C(=O)OCc2ccncc2)cc1	i	-8%	12%	i	-1%
O=C(OCC(=O)N1CCN(C(=O)c2ccco2)CC1)c1cc(-c2ccc(Cl)c(Cl)c2Cl)nc2ccccc12	21µM*	?	?	?	?
CCN1CCN(CCNC(=O)c2ccc(/C=C3/Sc4ccccc4N(Cc4cccc(Cl)c4)C3=O)cc2)CC1	?	7%	?	?	21µM*
Nc1ccc(C(=O)Nc2ccc(OC(F)(F)C(F)F)c(NC(=O)c3ccc(N)cc3)c2)cc1	?	1%	?	i	19%
C/C(CC(=O)Nc1ccc(Cl)c(C(F)(F)F)c1)=N\NC(=O)c1cc2ccccc2cc1O	?	?	-9%	?	?
CCC(C)(C)n1nnnc1C(c1cc2cc(OC)ccc2[nH]c1=O)N1CCc2ccccc21 (stereo not drawn)	18µM*	7%	-7%	?	-1%
Cc1ccccc1CSCCNC(=S)Nc1ccccc1	?	-5%	-30%	?	-3%
CCN(C(=O)CN1C(=O)c2ccc([N+](=O)[O-])cc2C1=O)C1CCS(=O)(=O)C1 (stereo not drawn)	i	-2%	11%	i	-3%
CCCNc1nc2c(c(=O)n(C)c(=O)n2C)n1CCc1ccccc1	i	-7%	?	i	11%
CC(=O)Nc1ccc(/C=C2\C=C(C(O)c3ccc(NC(C)=O)cc3)c3ccccc32)cc1 (stereo not drawn)	i	nt	nt	i	nt
COc1cccc(C(=O)N2CCCC(c3nc(-c4cccs4)no3)C2)c1 (stereo not drawn)	4.1µM*	1%	-3%	i	7%
Cc1ccc(S(=O)(=O)C2(C(=O)N3CCN(C4CCCCC4)CC3)CC2)cc1	16µM*	19%	10%	i	22%
SMILES	KB-V1 cytotox	SW480 rereplic	ELG1 DNA repair	KB-3-1 tox	MCF10A rereplic
COc1ccc(/C=N/NC(=O)c2cc3c(ccc4ccccc43)o2)c(OC)c1	i	?	?	?	?
Nc1c(S(=O)(=O)c2cccs2)c2nc3ccccc3nc2n1Cc1ccccc1	i	1%	?	i	578%[0.0737 µM]
COc1cccc2sc(Nc3nc(-c4cc5ccccc5oc4=O)cs3)nc12	8.2µM*	5.2µM*	?	?	1.3µM*
O=C(Nc1ccc(S(=O)(=O)N2CCCC2)cc1)c1ccc(Br)o1	i	-5%	-1%	i	-2%
Cc1ccc(S(=O)(=O)N2CCN(Cc3cc4c(cc3Br)OCCO4)CC2)cc1	i	-7%	-11%	3.7µM*	?
OC(C1=C/C(=C\c2ccncc2)c2ccccc21)c1ccncc1 (stereo not drawn)	16µM*	nt	nt	?	nt
Cc1cc(C(=O)CSc2nc(N)cc(=O)[nH]2)ccc1F	i	7%	-6%	i	13µM*
CCOc1ccc(NC(=O)C2CCC(CNc3c(N4CCOCC4)c(=O)c3=O)CC2)cc1 (stereo not drawn)	i	-3%	0%	i	-2%
COc1ccc(-c2cc(NC=O)c3ncc(-c4cnn(C)c4)n3c2)cc1	18µM*	nt	nt	?	nt
CCc1c(C)[nH]c2ccccc2c1=O	i	-2%	2%	i	-3%
COc1cc(-c2cnc3c(NC=O)cc(-c4ccc(S(C)(=O)=O)cc4)cn23)cc(OC)c1OC	i	nt	nt	?	nt
COc1ccc(C(=O)NC2CCCCCCC2)cc1OC	?	-1%	nt	?	3%
COc1ccc(NC(=O)c2sccc2SCc2cccc(C(F)(F)F)c2)cc1	16µM*	6%	0%	i	-1%
CCCCOc1cccc(C(=O)Nc2ccc(NC(=O)c3cccs3)cc2)c1	i	6.5µM*	-6%	i	7.3µM*
CC(C)NC1=C(Cl)C(=O)c2ccccc2C1=O	i	13µM*	1%	?	?
CCN(CC)CCNC(=O)c1ccc(NC(=O)c2ccccc2-c2ccc(C(F)(F)F)cc2)cc1	i	?	5%	i	21µM*
COc1cc(CNC(=O)OCC(C)C)cc(OC)c1OC	i	-1%[9.22 µM]	-7%	i	-2%
CCOC(=O)N1CCC(NC(=O)c2cc3cc4cc(OC)ccc4nc3o2)CC1	i	-5%	23µM*	i	14%
CC(C)Cc1nnc(NC(=O)c2cc3c(s2)CCC3)s1	i	23µM*	?	i	23µM*
CCN(c1ccc(C)c(C)c1)S(=O)(=O)c1ccc2c(c1)CCN2C(=O)CCC(=O)O	i	?	-3%	i	21µM*
O=C(c1ccccc1Cc1ccccc1)N1CCN(S(=O)(=O)c2ccc(F)cc2)CC1	?	-89%	5%	i	0%
